Measured values as given in the supplement of paper PMC8728848.
About 410 targets per protein were measured; listed, in parts, are those with the strongest signals and a random draw of the rest.

Legend:
Experiment in all cases: glycan array binding signal (z-score within array); higher = stronger binding
Conditions in all cases: glycan notation: IUPAC condensed, linker removed
[1] = target: Fuc(a1-2)Gal(b1-3)GalNAc(b1-3)Gal
In short: (§1)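 Glycan array data came from 3228 arrays in the Consortium for Functional Glycomics database, and only arrays with an available protein sequence were kept. Glycan names were put into IUPAC-condensed notation, and columns mapping to the same glycan were averaged. The binding signal is a within-array Z-score, averaged across arrays of one protein sequence run at different concentrations or buffers and across linkers. A negative Z-score can be read as non-binding.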

[2] = target: Fuc(a1-2)Gal(b1-3)GlcNAc(b1-3)[Fuc(a1-2)Gal(b1-3)GlcNAc(b1-6)]GalNAc
In short: as §1

[3] = target: Fuc(a1-2)Gal(b1-4)GlcNAc(b1-3)Gal(b1-4)GlcNAc(b1-3)Gal(b1-4)GlcNAc
In short: as §1

[4] = target: Fuc(a1-2)Gal(b1-4)GlcNAc(b1-3)GalNAc
In short: as §1

[5] = target: Fuc(a1-2)[Gal(a1-3)]Gal(b1-3)GlcNAc(b1-2)Man(a1-3)[Fuc(a1-2)[Gal(a1-3)]Gal(b1-3)GlcNAc(b1-2)Man(a1-6)]Man(b1-4)GlcNAc(b1-4)GlcNAc
In short: as §1

[6] = target: Fuc(a1-2)[Gal(a1-3)]Gal(b1-4)GlcNAc(b1-2)Man(a1-3)[Fuc(a1-2)[Gal(a1-3)]Gal(b1-4)GlcNAc(b1-2)Man(a1-6)]Man(b1-4)GlcNAc(b1-4)GlcNAc
In short: as §1

[7] = target: Fuc(a1-2)[Gal(a1-3)]Gal(b1-4)[Fuc(a1-3)]GlcNAc
In short: as §1

[8] = target: Fuc(a1-2)[GalNAc(a1-3)]Gal(b1-3)GlcNAc(b1-6)GalNAc
In short: as §1

[9] = target: Fuc(a1-3)[Gal(b1-4)]GlcNAc(b1-6)GalNAc
In short: as §1

[10] = target: Fuc(a1-3)[Gal3S(b1-4)]GlcNAc
In short: as §1

Fuc(a1-4)GlcNAc = target: Fuc(a1-4)GlcNAc
In short: as §1

Gal(a1-3)Gal(b1-4)Glc = target: Gal(a1-3)Gal(b1-4)Glc
In short: as §1

[11] = target: Gal(a1-3)Gal(b1-4)GlcNAc(b1-6)GalNAc
In short: as §1

Gal(b1-3)Gal(b1-4)GlcNAc = target: Gal(b1-3)Gal(b1-4)GlcNAc
In short: as §1

Gal(b1-3)GalNAc = target: Gal(b1-3)GalNAc
In short: as §1

Gal(b1-3)GalNAc(b1-3)Gal = target: Gal(b1-3)GalNAc(b1-3)Gal
In short: as §1

[12] = target: Gal(b1-3)GlcNAc(b1-2)[Gal(b1-3)GlcNAc(b1-6)]Man(a1-6)[Gal(b1-3)GlcNAc(b1-2)Man(a1-3)]Man(b1-4)GlcNAc(b1-4)GlcNAc
In short: as §1

[13] = target: Gal(b1-3)GlcNAc(b1-3)Gal(b1-4)Glc
In short: as §1

[14] = target: Gal(b1-3)GlcNAc(b1-3)Gal(b1-4)GlcNAc(b1-2)[Gal(b1-3)GlcNAc(b1-3)Gal(b1-4)GlcNAc(b1-6)]Man(a1-6)[Gal(b1-3)GlcNAc(b1-3)Gal(b1-4)GlcNAc(b1-2)Man(a1-3)]Man(b1-4)GlcNAc(b1-4)[Fuc(a1-6)]GlcNAc
In short: as §1

[15] = target: Gal(b1-3)GlcNAc(b1-3)Gal(b1-4)GlcNAc(b1-3)Gal(b1-4)GlcNAc(b1-2)[Gal(b1-3)GlcNAc(b1-3)Gal(b1-4)GlcNAc(b1-3)Gal(b1-4)GlcNAc(b1-6)]Man(a1-6)[Gal(b1-3)GlcNAc(b1-3)Gal(b1-4)GlcNAc(b1-3)Gal(b1-4)GlcNAc(b1-2)Man(a1-3)]Man(b1-4)GlcNAc(b1-4)[Fuc(a1-6)]GlcNAc
In short: as §1

[16] = target: Gal(b1-3)GlcNAc(b1-3)Gal(b1-4)GlcNAc(b1-6)[Gal(b1-3)GlcNAc(b1-3)]Gal(b1-4)Glc
In short: as §1

[17] = target: Gal(b1-3)GlcNAc(b1-3)GalNAc
In short: as §1

[18] = target: Gal(b1-4)GlcNAc(a1-6)Gal(b1-4)GlcNAc
In short: as §1

[19] = target: Gal(b1-4)GlcNAc(b1-2)[Gal(b1-4)GlcNAc(b1-4)]Man(a1-3)[Gal(b1-4)GlcNAc(b1-2)[Gal(b1-4)GlcNAc(b1-6)]Man(a1-6)][GlcNAc(b1-4)]Man(b1-4)GlcNAc(b1-4)GlcNAc
In short: as §1

[20] = target: Gal(b1-4)GlcNAc(b1-2)[Gal(b1-4)GlcNAc(b1-4)]Man(a1-3)[GlcNAc(b1-4)][Gal(b1-4)GlcNAc(b1-2)Man(a1-6)]Man(b1-4)GlcNAc(b1-4)GlcNAc
In short: as §1

[21] = target: Gal(b1-4)GlcNAc(b1-3)Gal(b1-4)GlcNAc(b1-2)[Gal(b1-4)GlcNAc(b1-3)Gal(b1-4)GlcNAc(b1-6)]Man(a1-6)[Gal(b1-4)GlcNAc(b1-3)Gal(b1-4)GlcNAc(b1-2)Man(a1-3)]Man(b1-4)GlcNAc(b1-4)GlcNAc
In short: as §1

[22] = target: Gal(b1-4)GlcNAc(b1-3)Gal(b1-4)GlcNAc(b1-2)[Gal(b1-4)GlcNAc(b1-3)Gal(b1-4)GlcNAc(b1-6)]Man(a1-6)[Gal(b1-4)GlcNAc(b1-3)Gal(b1-4)GlcNAc(b1-2)Man(a1-3)]Man(b1-4)GlcNAc(b1-4)[Fuc(a1-6)]GlcNAc
In short: as §1

[23] = target: Gal(b1-4)GlcNAc(b1-3)Gal(b1-4)GlcNAc(b1-3)Gal(b1-4)GlcNAc(b1-2)[Gal(b1-4)GlcNAc(b1-3)Gal(b1-4)GlcNAc(b1-3)Gal(b1-4)GlcNAc(b1-6)]Man(a1-6)[Gal(b1-4)GlcNAc(b1-3)Gal(b1-4)GlcNAc(b1-3)Gal(b1-4)GlcNAc(b1-2)Man(a1-3)]Man(b1-4)GlcNAc(b1-4)[Fuc(a1-6)]GlcNAc
In short: as §1

[24] = target: Gal(b1-4)GlcNAc(b1-3)Gal(b1-4)GlcNAc(b1-3)Gal(b1-4)GlcNAc(b1-3)Gal(b1-4)GlcNAc(b1-2)Man(a1-3)[Gal(b1-4)GlcNAc(b1-3)Gal(b1-4)GlcNAc(b1-3)Gal(b1-4)GlcNAc(b1-3)Gal(b1-4)GlcNAc(b1-2)Man(a1-6)]Man(b1-4)GlcNAc(b1-4)GlcNAc
In short: as §1

B1: rMpL (Macrolepiota procera) (protein)
chain: MSTQVSSGRTYKITNVIAGTVIDLSGEDNKSIIGYPYHSGKNQQWTFNWTGKAWTLRSASSGSYLGIEGTPAGGTRLVAVNDPFEWHIWRDEANENAFRIFVPFTNYNLDLSGYGDTTPGTPVQLWWTWEGLHQTWTIDRP
- glycan array binding signal (z-score) [1]: -0.272
- glycan array binding signal (z-score) [2]: -0.078
- glycan array binding signal (z-score) [3]: -0.248
- glycan array binding signal (z-score) [4]: -0.301
- glycan array binding signal (z-score) [5]: -0.259
- glycan array binding signal (z-score) [6]: -0.257
- glycan array binding signal (z-score) [7]: -0.216
- glycan array binding signal (z-score) [8]: -0.353
- glycan array binding signal (z-score) [9]: -0.065
- glycan array binding signal (z-score) [10]: -0.253
- glycan array binding signal (z-score) (Fuc(a1-4)GlcNAc): -0.316
- glycan array binding signal (z-score) (Gal(a1-3)Gal(b1-4)Glc): -0.194
- glycan array binding signal (z-score) [11]: -0.27
- glycan array binding signal (z-score) (Gal(b1-3)Gal(b1-4)GlcNAc): -0.257
- glycan array binding signal (z-score) (Gal(b1-3)GalNAc): -0.273
- glycan array binding signal (z-score) (Gal(b1-3)GalNAc(b1-3)Gal): -0.243
- glycan array binding signal (z-score) [12]: 3.42
- glycan array binding signal (z-score) [13]: 0.808
- glycan array binding signal (z-score) [14]: 2.4
- glycan array binding signal (z-score) [15]: 3.58
- glycan array binding signal (z-score) [16]: 4.17
- glycan array binding signal (z-score) [17]: 0.153
- glycan array binding signal (z-score) [18]: 9.59
- glycan array binding signal (z-score) [19]: 4.13
- glycan array binding signal (z-score) [20]: 1.46
- glycan array binding signal (z-score) [21]: 1.23
- glycan array binding signal (z-score) [22]: 3.75
- glycan array binding signal (z-score) [23]: 4.71
- glycan array binding signal (z-score) [24]: 3.24
